# Shown are actives, neighbours in structure and some others; about 1.7% of the full set was active somewhere.
# GLP1R inv ag: acts as inverse agonist at human GLP-1 receptor; P43220; HEK293 GLP-1R CRE-luciferase, luminescence, 24 h; GLP-1R form is constitutively active; Potency, µM (doses to about 38.3 µM), actives largely listed as inhibitors; 410,000 compounds, 1.6% hits; AID 624417; further: nearly all actives have a fitted effect of over 55% in size
#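 Cells are plated, allowed 12 hours at 37 deg C, then treated with compounds for 24 hr before luciferase detection reagent is added and luminescence is read after 12 min at room temperature. The HEK293 line carries constitutively active GLP-1R with a cAMP-responsive reporter.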
# GLP1R cytotox: cytotoxic in the GLP-1 receptor inverse agonist counter-screen; HEK293 cAMP-luciferase reporter cells, luminescence, 24 h; Potency, µM (highest dose often 38.3 µM), most hits filed as inhibitors; 410,000 compounds, 0.13% hits; AID 624418;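 further: loss of luciferase light is scored as toxicity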
#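 Compound-treated cells are incubated 24 hr at 37 deg C under 5% CO2 after a 12 hour attachment period, then luciferase detection reagent is added and luminescence is measured following 12 min at room temperature; lowered signal indicates toxicity.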
# GLP-1R agonist: agonists of human GLP-1 receptor; P43220; HEK293 GLP-1R CRE-luciferase, luminescence, 4-6 h; cells express a hypersensitive GLP-1R form; Potency, µM (highest dose often 45.6 µM), actives largely listed as activators; 380,000 compounds, 0.007% hits; AID 624172
# PTHR1 agonist: agonists of human PTHR1 parathyroid hormone receptor; HEK293 GP2 PTHR1 cells, GloSensor cAMP luminescence, 1 h; Potency, µM (top dose mostly 115 µM), hits mostly activators; 410,000 compounds, 0.075% hits; further: nearly all actives have a fitted effect of over 55% in size
# Target sequence (Q03431 whole entry, looked up): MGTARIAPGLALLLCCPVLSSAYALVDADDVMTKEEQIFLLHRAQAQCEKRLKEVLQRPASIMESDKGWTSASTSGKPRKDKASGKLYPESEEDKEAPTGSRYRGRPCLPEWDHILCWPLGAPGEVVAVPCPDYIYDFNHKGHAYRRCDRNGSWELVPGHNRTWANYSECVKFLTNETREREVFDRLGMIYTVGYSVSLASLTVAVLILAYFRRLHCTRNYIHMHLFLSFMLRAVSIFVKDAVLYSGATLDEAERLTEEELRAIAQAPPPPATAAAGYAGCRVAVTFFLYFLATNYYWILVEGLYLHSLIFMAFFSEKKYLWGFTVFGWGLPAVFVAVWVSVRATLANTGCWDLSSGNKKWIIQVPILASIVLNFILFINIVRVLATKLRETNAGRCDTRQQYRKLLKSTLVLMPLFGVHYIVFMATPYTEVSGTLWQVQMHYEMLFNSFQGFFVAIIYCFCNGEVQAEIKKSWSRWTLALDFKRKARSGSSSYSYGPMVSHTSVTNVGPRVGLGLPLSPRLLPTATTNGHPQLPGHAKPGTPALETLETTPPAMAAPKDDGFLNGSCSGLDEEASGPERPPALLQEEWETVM
#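 HEK-293-derived GP2 cells expressing PTHR1 and a GloSensor cAMP reporter, 3,000/well, plated overnight, given luciferin plus IBMX (each 0.5 mM as added) for 1 h at 37 °C, then compound for 1 h at 37 °C. Luminescence was read after 15 min at room temperature.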
# Numbers stand for hits; – = inactive; ? = inconclusive; · = no result given; ! = a repeat was not active. The call rests on the fitted dose curve; in most records, active means well fitted curve in the direction sought with a large enough effect; inconclusive means small, poorly fitted or top-dose-only effect, or another doubt; inactive means no such curve, though single readings can be large; an effect the other way counts as inactive or inconclusive.
SMILES,GLP1R inv ag,GLP1R cytotox,GLP-1R agonist,PTHR1 agonist
CCCC(C(=O)NCc1ccco1)N(C(=O)CNS(=O)(=O)c1ccc(Cl)cc1)C1CCCC1 (stereo unspecified),10µM,–,–,–
O=C(Cc1ccc(-c2ccccc2)cc1)NCCS(=O)(=O)N1CCN(c2ccc(F)cc2)CC1,–,–,·,–
CCOc1ccccc1CNC(=O)CCc1cn(C)c2ccccc12,7.1µM,–,–,–
CCOc1ccccc1CN1CCN(Cc2[nH]c3ccccc3c2C)CC1CCO (stereo unspecified),?,–,–,–
CCC1=NN(C(=O)c2ccc(Cl)cc2)C(O)(c2ccccc2)C1 (stereo unspecified),?,–,–,–
Cc1ccc(C)c(SCC(=O)NC(=O)NC2CCCC2)c1,11µM,–,–,–
COc1ccc(C2CN=NC23CCCc2ccccc2C3=O)cc1 (stereo unspecified),–,–,–,–
NC(=S)NN=Cc1nccc2c(C(F)(F)F)cccc12,1.3µM,?,–,–
Cc1sc(NC(=O)c2ccco2)c(C(c2ccccc2)N2CCC(C)CC2)c1C (stereo unspecified),6.31µM,–,–,–
CC(=O)c1ccc(-c2cc([C@H]3[C@H]4C=CC[C@@H](C)[C@@H]4C(=O)N3Cc3ccccc3)ccc2F)cc1,11µM,–,–,–
O=C(O)C1=CC(c2ccc(Br)cc2)n2ncnc2N1 (stereo unspecified),–,–,–,–
CCCC(c1nnnn1CC1CCCO1)N1CCN(c2cc(Cl)ccc2C)CC1 (stereo unspecified),8.9µM,–,–,–
Cc1ccc2occ(CC(=O)Nc3ccc(S(=O)(=O)N4CCCC(C)C4)cc3)c2c1 (stereo unspecified),11µM,–,·,–
Cc1ccc(Cn2c(CCNc3nc(-c4ccc(Cl)c([N+](=O)[O-])c4)cs3)nc3cc(Cl)c(Cl)cc32)cc1,?,–,–,–
CCCCN(CC)CCCNC(=O)c1nn(-c2ccc(OC)cc2)c(=O)c2c1c1ccccc1n2C,–,–,·,–
Cc1ccc(NC(=O)c2cc(C(C)(C)C)nn2Cc2ccccc2)cc1,4µM,–,–,–
Cc1sc(NC(=O)c2ccco2)c(C(c2ccc(F)cc2)N2CCN(C)CC2)c1C (stereo unspecified),7.08µM,?,–,–
CC(=O)c1ccc(N2CCc3ccccc3C2)c([N+](=O)[O-])c1,3.2µM,–,–,–
CC(C)(C)c1cc(C(=O)NNc2cccc(Cl)c2)n(Cc2ccccc2)n1,1.3µM,–,–,–
Cc1c(C(=O)NCc2ccc(F)cc2)oc2ccc(S(=O)(=O)N3CCCCC3)cc12,10µM,–,·,–
CCOC(=O)c1c(C)[nH]c(C(=O)OCC(=O)Nc2ccc(Cl)cn2)c1C,–,–,–,–
CCc1nc2ccc(C(=O)NCc3ccccc3C)cc2nc1CC,–,–,·,–
COc1ccc(NC(=O)C(CC(C)C)NC(=O)C2CCCCC2)cc1 (stereo unspecified),–,–,·,–
Cc1ccc(C(=O)CSc2nc(-c3ccccc3)nc3c2CCCC3)cc1C,–,–,–,–
COC(=O)C1=C(CN2CCc3ccccc32)NC(=O)NC1c1cc(C)ccc1C (stereo unspecified),8.9µM,–,–,–
SMILES,GLP1R inv ag,GLP1R cytotox,GLP-1R agonist,PTHR1 agonist
Cc1cc(C)n(-c2nc(NCC(C)O)c3c4c(sc3n2)CCCC4)n1 (stereo unspecified),2.8µM,–,–,–
CCCc1n[nH]c(=S)n1Cc1ccco1,–,–,–,–
CCOC(=O)c1ccc(NC(=O)Cn2nc(SC)c(S(=O)(=O)c3ccc(Cl)cc3)c2N)cc1,?,–,–,–
Cc1cc(OCC(O)CN2CCN(c3ccccn3)CC2)cc(C)c1Cl (stereo unspecified),11µM,–,–,–
CCc1ccc(NC(=O)CN2CCCN(S(=O)(=O)c3ccc(F)cc3)CC2)cc1,5µM,–,–,–
O=C(CSc1cccc[n+]1[O-])Nc1ccccc1C(F)(F)F,–,–,–,?
OC(COc1ccc(Cl)c2ccccc12)CN1CCN(c2ccccn2)CC1 (stereo unspecified),10µM,–,–,–
Cc1cc(C)cc(NC(=O)NCC(O)COc2ccc([N+](=O)[O-])cc2)c1 (stereo unspecified),8.9µM,–,–,–
Nc1c(-c2nc(-c3ccc4c(c3)OCO4)cs2)c2ccccn2c1C(=O)c1ccccc1,–,–,·,–
O=C(c1ccc(CS(=O)Cc2ccc(Cl)cc2)o1)N1CCN(c2cccc(Cl)c2)CC1 (stereo unspecified),?,–,–,–
COC(=O)C1=C(CN2CCN(C)CC2)NC(=O)NC1c1cc(C)ccc1C (stereo unspecified),–,–,–,–

# Assay outcomes as filed in PubChem BioAssay.
